In PubChem BioAssay (NCI) one finds growth data, which are given here for 26 compounds.

This is part of a sample that, as a whole, favours compounds with a hit. Of some 83,000 tested, about 20% had one in any assay.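 Negative percent growth values reflect cell death: -40 means 40% of the cells present at the start died, and -100 means all died.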 A number with no mark means an inactive call. The source made the active and inactive calls. The calls were made as follows: active = growth percent below 10; inactive = the rest.

Holding throughout (experiment): NCI-60 one-dose screen, 48 h (100 = growth as untreated, 0 = no growth, -100 = all killed)
Holding throughout (details): 10 µM unless noted

Assay [1] has as its system NCI-H23 lung.
In assay [2] the test system is NCI-H226 lung.
In assay [3] the test system is NCI-H322M lung.
In assay [4] the test system is HOP-62 NSCLC.
Assay [5] concerns NCI-H460 lung.
In assay [6] the test system is HOP-92 NSCLC.
The subject of assay [7] is NCI-H522 lung.
Assay [8] has as its system A549/ATCC NSCLC.
The test system of assay [9] is 786-0 renal.
Assay [10] relates to COLO 205 colon.

`CC1(C)CCC(S(=O)(=O)c2ccc3c(c2)/C(=N\O)c2cc(S(=O)(=O)N4CCC(O)(c5cccc(C(F)(F)F)c5)CC4)ccc2-3)CC1`: the growth in assay [1] is -48.7% (active); in [2], -55.9% (active); in assay [3], -38.5% (active); in assay [4] it was -92.1% (active); in [5], -84.5% (active); in assay [6], -36% (active). The growth in assay [7] was -81.4% (active); in assay [8], -83.9% (active); in assay [9], -87.3% (active); in assay [10], -90% (active).
For `O=C1/C(=C/c2ccc(F)cc2)COc2ccc(O)cc21`, the growth was 97% in [1]; 108% in assay [2]; 94.6% in assay [3]; 104% in assay [4]; 98.8% in assay [5]; 104% in assay [6]. The growth in assay [7] was 75.7%; in assay [8], 92.5%; in assay [9], 79.8%; in assay [10], 94.3%.
Take `CC(C)CCNC(=O)Cn1cccc(NC(=O)OCc2ccccc2)c1=O`: the growth in assay [1] was 88%; in assay [2], 87.4%; in [3], 112%; in assay [4] it was 93.8%; in [5], 102%; in assay [6], 91.5%. Also, the growth in [7] is 88.2%; in [8] it was 95.6%; in [9], 111%; in assay [10], 108%.
Take `CNC(=O)c1cc(Oc2ccc3c(c2)sc2nc(-c4cc(OC)c(OC)c(OC)c4)cn23)ccn1`: the growth is 61.1% in [1]; 49% in assay [2]; 72.5% in assay [3]; 66.8% in assay [4]; 66.2% in assay [5]; 15.8% in assay [6]. For the same compound, the growth was 50.4% in assay [7], 63.6% in assay [8], 68.1% in assay [9] and 16.7% in [10].
With `O=S(=O)(NCCCNc1nccc(-c2c(-c3ccc(F)c(O)c3)nc3occn23)n1)c1ccccc1`, the growth in [1] is 84.1%; in assay [2], 115%; in assay [3] it was 98.5%; in assay [4], 102%; in assay [5], 75.7%; in assay [6] it was 71%. Moreover, the growth in [7] was 75.6%; in assay [8], 88.1%; in assay [9], 123%; in [10], 48.6%.
With `COc1ccc(CC(C#N)c2cc3ccccc3[nH]2)cc1` (stereo not given), the growth was 87.1% in assay [1]; 90.6% in [2]; 92.9% in assay [3]; 89% in assay [4]; 97.2% in assay [5]; 49.7% in assay [6]. Further, the growth was 84.3% in [7], 86.3% in assay [8], 94.7% in [9] and 99.8% in assay [10].
As to `COc1cc(C(=O)n2nc(N3CCN(C)CC3)c3cc(N)ccc32)cc(OC)c1OC`, the growth in assay [1] was 38.3%; in assay [2], 47.6%; in assay [3], 58.6%; in assay [4] it was 32.5%; in assay [5], 38.8%; in assay [6] it was 43%. Further, the growth in assay [7] is -7.31% (active); in assay [8], 65.3%; in [9] it was 24.7%; in assay [10], 107%.
With `COc1ccc2c(c1)[n+]([O-])c(C(=O)/C=C/C=C(\Cl)c1cc(OC)c(OC)c(OC)c1)c(C)[n+]2[O-]`, the growth in assay [1] was 79.7%; in assay [2] it was 103%; in [3], 87.5%; in assay [4], -3.57% (active); in assay [5], 102%; in assay [6], 61.3%. Further, the growth in assay [7] is 56.6%; in assay [8], 98.4%; in assay [9], 61.4%; in assay [10], 127%.
Consider `C=C(CNCCc1ccc(O)cc1)[C@@H]1CC[C@]2(CO)CC[C@]3(C)[C@H](CC[C@@H]4[C@@]5(C)CCC(NCCO)C(C)(C)[C@@H]5CC[C@]43C)[C@@H]12` (stereo not given in full), for which the growth in assay [1] was -33.5% (active); in assay [2] it was 81.5%; in assay [3], -24.5% (active); in assay [4], -68.7% (active); in assay [5], -87.4% (active); in assay [6] it was -62.6% (active). Moreover, the growth in assay [7] is -67.2% (active); in [8], -39% (active); in assay [9], -92.1% (active); in [10], -68.5% (active).
As to `O=C(CCc1nnc(Cn2cnc3nc[nH]c3c2=O)o1)c1nc2ncccc2[nH]1`, the growth in [1] is 97.4%; in [2], 101%; in [3], 92.3%; in assay [4], 97.3%; in assay [5], 105%; in assay [6], 104%. Moreover, the growth is 94.3% in assay [7], 98.1% in [8], 93.7% in assay [9] and 104% in [10].
With `COc1ccc(C(=O)Nc2ncc(Cc3ccc(F)cc3)s2)cc1`, the growth in [1] is 30.7%; in assay [2], 40.9%; in [3] it was 34.6%; in [4], 28.7%; in assay [5], 6.59% (active); in assay [6], 51.5%. Besides, the growth in [7] is -5.3% (active); in assay [8], 23.3%; in assay [9], 27.8%; in [10], -16.2% (active).
Take `CCCCC(=O)Nc1ncc(Cc2ccc(Cl)cc2)s1`: the growth in assay [1] was 90.3%; in assay [2], 82%; in assay [3] it was 86.8%; in [4] it was 68.8%; in assay [5], 60.7%; in [6], 69.7%. Also, the growth was 50.1% in [7], 53.1% in [8], 80.7% in assay [9] and 76.5% in [10].
In the case of `CC(C)(C)n1cc(-c2ccnc(NCCCNS(=O)(=O)c3ccc(F)cc3)c2)c(-c2cccc(F)c2)n1`, the growth in assay [1] was 67.5%; in [2] it was 60.1%; in [3], 91.3%; in assay [4], 92.2%; in assay [5], 36.1%; in assay [6] it was 67.5%. For the same compound, the growth in [7] was 57.2%; in [8] it was 43.5%; in [9], 66.7%; in assay [10], 32.6%.
Consider `COc1ccc(C2=Nc3c/c(=C\c4c(O)[nH]c5ccc(Cl)cc45)ccc3=N2)cc1`, for which the growth in assay [1] was 52.1%; in assay [2] it was 66.5%; in assay [3] it was 81.9%; in assay [4], 28.2%; in [5] it was 43.5%; in assay [6], 52.8%. Moreover, the growth in [7] was 29.3%; in [8], 62.5%; in assay [9], 43.6%; in [10] it was -9.26% (active).
For the compound `CCCCNC(=O)Oc1ccc(/C(=C(/CC)Cc2ccccc2)c2ccc(OCCN3CCCCCC3)cc2)cc1`, the growth in assay [1] was 57.4%; in assay [2], 83.4%; in [3] it was 85.4%; in [4], 74.8%; in [5], -59.8% (active); in assay [6] it was 36%. Also, the growth in assay [7] was 30.4%; in assay [8], 39.5%; in assay [9] it was 36.6%; in assay [10], -75% (active).
For the compound `COc1ccc(C2c3sc4c(F)cccc4c3Oc3nc[nH]c(=O)c32)cc1` (stereo not given), the growth in assay [1] was 78.4%; in [2], 66.6%; in assay [3], 68.6%; in assay [4], 79.5%; in [5], 82.7%; in [6], 59.4%. The growth in assay [7] is 80.1%; in assay [8], 88.8%; in assay [9], 91.8%; in [10] it was 108%.
`O=C1Nc2ccccc2/C1=C\c1nc(-c2ccccc2F)n2ccccc12`: the growth in assay [1] is 33.2%; in assay [2], -1.5% (active); in assay [3], 26%; in assay [4], -1.47% (active); in assay [5], -20.4% (active); in [6], 40.4%. In addition, the growth in [7] is -23% (active); in [8] it was 26.5%; in [9], -34.5% (active); in assay [10] it was 72.8%.
As to `Cc1ccc2c3c(c(=O)[nH]c2c1)C1(C(C#N)=C(N)O3)c2cc(Br)ccc2-c2ccc(Br)cc21`, the growth in assay [1] is 6.8% (active); in assay [2], -17% (active); in assay [3] it was 16.5%; in assay [4], -27.5% (active); in assay [5], -56.5% (active); in assay [6], -10.8% (active). The growth in [7] was -8.2% (active); in assay [8], -42.4% (active); in assay [9], -19.5% (active); in [10], -51.8% (active).
With `O=C(c1ccc(Cl)cc1)N1CCN(c2ccnc3cc(Cl)ccc23)CC1`, the growth is 98.4% in [1]; 87.3% in assay [2]; 96.5% in [3]; 102% in assay [4]; 96.2% in assay [5]; 83.7% in assay [6]. Further, the growth was 56.5% in [7], 87% in assay [8], 93.5% in assay [9] and 101% in assay [10].
On to `CCOC(=O)c1cc2c(=O)oc3ccccc3c2oc1=O`, for which the growth in [1] was 112%; in [2] it was 101%; in [3], 100%; in assay [4], 120%; in [5] it was 111%; in assay [6] it was 49.4%. The growth in assay [7] was 92.1%; in assay [8] it was 105%; in assay [9] it was 111%; in [10] it was 129%.
On to `CCOC(=O)C(=Cc1cccc(Cl)c1)C(=O)OCC`, for which the growth was 57.2% in assay [1]; -65.4% (active) in [2]; 84.2% in [3]; 85.2% in [4]; 74.4% in assay [5]; 13.2% in assay [6]. In addition, the growth in [7] is -42.9% (active); in assay [8] it was 46.9%; in assay [9], 7.82% (active); in assay [10] it was -2.83% (active).
On to `Oc1c(Cl)cc(Cl)c2ccc(Cn3cc(-c4ccc(C(F)(F)F)cc4)nn3)nc12`, for which the growth in [1] is 83%; in assay [2] it was 84.2%; in assay [3], 96%; in assay [4], 99.5%; in assay [5], 98.8%; in [6] it was 40.5%. For the same compound, the growth in assay [7] is -30.1% (active); in assay [8], 96.1%; in [9], 95.1%; in [10] it was 83%.
Consider `COc1ccc2[nH]cc(-c3nc(-c4c[nH]c5ccncc45)cs3)c2c1`, for which the growth in assay [1] is 76.6%; in assay [2] it was 93.3%; in assay [3] it was 67.6%; in assay [4], 27.6%; in assay [5] it was -20.7% (active); in [6], 62.5%. In addition, the growth in assay [7] was -18.8% (active); in [8], 24%; in [9], -86% (active); in assay [10] it was -62.8% (active).
Regarding `O=C(CSc1nnc2n1S(=O)(=O)c1ccccc1N2c1ccccc1)Nc1nc2ccc(F)cc2s1`, the growth is 80.3% in assay [1]; 93.2% in [2]; 113% in [3]; 82.3% in assay [4]; 106% in [5]; 88% in assay [6]. For the same compound, the growth in assay [7] is 87.2%; in [8], 93.3%; in assay [9], 96.2%; in [10], 106%.
With `Cc1ccc(C2=Nc3c(N)ncnc3NC(c3ccc4c(c3)OCO4)C2)cc1` (stereo not given), the growth was 74.3% in assay [1]; 85.1% in assay [2]; 102% in assay [3]; 64.5% in [4]; 42.4% in assay [5]; 8.52% (active) in [6]. Moreover, the growth was 47.2% in assay [7], 56.4% in assay [8], 80.8% in [9] and 37.3% in assay [10].
On to `CCCCNc1ccc(C#N)c(OCCN(CC)CC)c1`, for which the growth is 92.8% in [1]; 88% in assay [2]; 100% in assay [3]; 101% in assay [4]; 104% in [5]; 94.4% in assay [6]. Moreover, the growth in assay [7] was 92.8%; in [8], 101%; in [9] it was 112%; in assay [10] it was 100%.
